In the antibiotic and cytotoxicity screens of Wong et al. (2023):
Out of some 39,000 compounds screened, about 1,500 (3.8%) were called active. This is one part of a sample in which actives are shown more often than they occur.

The compounds below were run on HSkMC (human skeletal muscle cells) (assay: cytotoxicity call (relative viability < 0.9)). Conditions: 10 µM.

SMILES	cytotoxicity call
COCC(=O)N1C[C@@H](C)[C@@H](OC)CN(C)C(=O)c2cc(NC(=O)c3ccc(F)cc3)ccc2OC[C@H]1C	inactive
COc1ccc(NC(=O)N(C)C[C@H]2Oc3c(NC(=O)C4CC4)cccc3C(=O)N([C@H](C)CO)C[C@H]2C)cc1	inactive
COC(=O)c1ccc(C(=O)OC)nc1	active
C[C@H]1CN([C@@H](C)CO)C(=O)c2cccc(NC(=O)Nc3ccc4c(c3)OCO4)c2O[C@@H]1CN(C)C(=O)Nc1cccc2ccccc12	inactive
C[C@H](CO)N1C[C@H](C)[C@@H](CN(C)Cc2ccc(-c3ccccc3)cc2)Oc2ccc(NS(=O)(=O)c3cccs3)cc2C1=O	inactive
C[C@@H]1CN([C@H](C)CO)C(=O)c2cc(NC(=O)Nc3ccc4c(c3)OCO4)ccc2O[C@@H]1CN(C)Cc1ccc(C(=O)Nc2ccccc2N)cc1	inactive
Cc1noc(C)c1S(=O)(=O)N(C)C[C@@H]1OCCCC[C@H](C)Oc2ccc(NC(=O)Nc3ccccc3)cc2C(=O)N([C@H](C)CO)C[C@H]1C	active
CCCCCCCCC(=O)O	inactive
O=C(NC1Cc2ccccc2C1)[C@H]1[C@H](CO)[C@H]2Cn3c(cccc3=O)[C@H]2N1C(=O)c1cnccn1	inactive
C[C@@H]1CN([C@@H](C)CO)C(=O)c2cc(NS(=O)(=O)c3ccc(F)cc3)ccc2O[C@H]1CN(C)Cc1ccc(Cl)c(Cl)c1	active
CC(C)NC(=O)N(C)C[C@@H]1OCCCC[C@H](C)Oc2ccc(NC(=O)C3CCCCC3)cc2C(=O)N([C@H](C)CO)C[C@@H]1C	inactive
C[C@H](CO)N1C[C@H](C)[C@@H](CN(C)Cc2ccc(Cl)c(Cl)c2)Oc2ccc(NC(=O)NC3CCCCC3)cc2C1=O	inactive
C[C@H]1CN([C@@H](C)CO)S(=O)(=O)c2ccc(-c3cccnc3)cc2O[C@@H]1CN(C)C(=O)c1cccc(F)c1	inactive
C[C@@H]1CCCCO[C@H](CN(C)Cc2ccc(Cl)c(Cl)c2)[C@H](C)CN([C@@H](C)CO)C(=O)c2cc(NC(=O)c3ccccc3)ccc2O1	inactive
C[C@@H]1CN([C@H](C)CO)C(=O)c2cccc(NC(=O)NC3CCCCC3)c2O[C@H]1CN(C)Cc1ccc(C(F)(F)F)cc1	inactive
Cc1ccc(S(=O)(=O)Nc2ccc3c(c2)C(=O)N([C@@H](C)CO)C[C@@H](C)[C@@H](CN(C)C(=O)Nc2ccc(C(F)(F)F)cc2)O3)cc1	inactive
C=CCN1C(=O)[C@@]2(O[C@@H](CCn3cc([C@H](O)c4ccccc4)nn3)[C@H]([Si](C)(C)c3ccc(OC)cc3)[C@H]2C)c2cc(N3C(=O)c4cccc5cccc3c45)ccc21	inactive
CCNC(=O)c1cc2c(c(-c3cccc(-c4cccc(F)c4)c3)n1)[C@H](CCO)N([S@@](=O)C(C)(C)C)C2	inactive
CN(C)C(=O)c1cccc(-c2cccc(-c3nc(C(=O)NC4CCCCC4)cc4c3[C@H](CCO)N([S@@](=O)C(C)(C)C)C4)c2)c1	inactive
CC(C)NC(=O)Nc1ccc2c(c1)CC(=O)N([C@@H](C)CO)C[C@@H](C)[C@@H](CN(C)S(=O)(=O)c1ccc(Cl)cc1)O2	inactive
COc1ccc(NC(=O)N(C)C[C@H]2OCCCC[C@@H](C)Oc3ccc(NC(=O)Nc4cccc5ccccc45)cc3C(=O)N([C@H](C)CO)C[C@@H]2C)cc1	inactive
C[C@@H]1CN([C@H](C)CO)C(=O)c2cc(NC(=O)Nc3ccccc3)ccc2O[C@H]1CN(C)Cc1ccc(C(F)(F)F)cc1	inactive

SMILES	cytotoxicity call
COc1ccc(C[C@H](N)C(=O)N[C@H]2[C@@H](O)[C@H](n3cnc4c(N(C)C)ncnc43)O[C@@H]2CO)cc1	active
C[C@H](CO)N1C[C@H](C)[C@@H](CN(C)C(=O)Nc2ccc(F)cc2)Oc2ccc(NC(=O)Cn3cnnn3)cc2C1=O	inactive
C=CC[C@H](CC(=O)N(CCO)Cc1ccccc1)C(=O)NC[C@H](OC(=O)[C@@H](CC=C)Cc1ccc(F)cc1)c1ccccc1	active
C[C@H]1CCCCO[C@H](CN(C)Cc2ccccc2)[C@@H](C)CN([C@@H](C)CO)C(=O)c2cc(NC(=O)C3CCCCC3)ccc2O1	inactive
C[C@@H]1CCCCO[C@H](CN(C)Cc2ccc(Cl)c(Cl)c2)[C@H](C)CN([C@@H](C)CO)C(=O)c2cc(NC(=O)CCC(F)(F)F)ccc2O1	inactive
C[C@H](CO)N1C[C@H](C)[C@H](CN(C)Cc2ccc(Oc3ccccc3)cc2)Oc2cc(-c3ccncc3)ccc2S1(=O)=O	inactive
C[C@@H]1CN([C@@H](C)CO)C(=O)c2cc(NC(=O)Nc3cccc4ccccc34)ccc2O[C@@H]1CN(C)Cc1ccc(Oc2ccccc2)cc1	active
C[C@H](CO)N1C[C@H](C)[C@H](CN(C)S(=O)(=O)c2ccc(C(F)(F)F)cc2)OCc2ccccc2-c2c(n(C)c3ccccc23)C1=O	inactive
COC(=O)Cn1c(=N)n(C)c2ccccc21	inactive
CC1(C)CCC(c2ccc(Cl)cc2)=C(CN2CCN(c3ccc(C(=O)NS(=O)(=O)c4ccc(N[C@H](CCN5CCOCC5)CSc5ccccc5)c(S(=O)(=O)C(F)(F)F)c4)cc3)CC2)C1	active
C[C@H](CO)N1C[C@H](C)[C@@H](CN(C)C(=O)C2CCCCC2)Oc2cc(C#C[C@@H](C)O)ccc2S1(=O)=O	inactive
CN(C)Cc1cn(CC[C@H]2CC[C@@H](NC(=O)Cc3cccnc3)[C@H](CO)O2)nn1	inactive
C[C@H]1CN([C@@H](C)CO)C(=O)c2cc(NC(=O)C3CCCCC3)ccc2O[C@H]1CN(C)Cc1ccc(C(=O)Nc2ccccc2N)cc1	inactive
CC(=O)N1[C@@H](CO)[C@H](c2ccccc2)[C@@H]1CNC(=O)CN1CCOCC1	inactive
C[C@@H]1CCCCO[C@H](CN(C)C(=O)Cc2ccccc2)[C@H](C)CN([C@@H](C)CO)C(=O)c2cc(NS(=O)(=O)c3cccs3)ccc2O1	inactive
C[C@@H]1CN([C@H](C)CO)C(=O)c2c(c3ccccc3n2C)-c2ccccc2CO[C@@H]1CN(C)Cc1ccccc1C(F)(F)F	active
C[C@H]1CN([C@@H](C)CO)S(=O)(=O)c2ccc(C#Cc3ccncc3)cc2O[C@H]1CN(C)S(=O)(=O)c1ccc(F)cc1	inactive
CC1C=CC=CC=CC=CC=CC=CC=CC(OC2OC(C)C(O)C(N)C2O)CC(O)C(C(=O)O)C(O)CC(=O)CC(O)CC(O)CC(O)CC(=O)CCCC(=O)CC(=O)OC1C(C)CC(C)C(O)CC(=O)c1ccc(N)cc1 (centres undefined)	active
C=CCN(Cc1ccccc1)C(=O)[C@@H]1N(CCOCCO)C(=O)[C@@H]2[C@H](C(=O)O)[C@@H]3C=C[C@@]21O3	inactive
C[C@H](CO)N1C[C@H](C)[C@H](CN(C)Cc2ccc(C(F)(F)F)cc2)OCCCC[C@H](C)Oc2ccc(NC(=O)Nc3ccc(F)cc3)cc2C1=O	inactive
C[C@@H]1CN([C@H](C)CO)C(=O)c2cccc(NC(=O)Nc3ccccc3)c2O[C@H]1CN(C)Cc1ccc(-c2ccccc2)cc1	active
C[C@@H]1CCCCO[C@@H](CN(C)CC2CC2)[C@@H](C)CN([C@H](C)CO)C(=O)c2cc(NC(=O)Nc3ccc(C(F)(F)F)cc3)ccc2O1	inactive

SMILES	cytotoxicity call
C=CC[C@H](CC(=O)N(CCO)Cc1ccccc1)C(=O)N[C@H](COC(=O)[C@H](CC=C)CC(=O)OC(C)(C)C)Cc1c[nH]c2ccccc12	inactive
COc1ccc2c3c([nH]c2c1)[C@@H](CO)N(C[C@]13CCN(CC1)Cc1ccccc1OC)C(=O)Nc1ccc(cc1)F	inactive
C[C@@H]1CN([C@@H](C)CO)C(=O)Cc2cc(NC(=O)Nc3ccccc3)ccc2O[C@@H]1CN(C)Cc1ccc(Cl)c(Cl)c1	active
COc1ccccc1CNC(=O)C[C@H]1C[C@@H]2c3cc(NC(=O)NC4CCCC4)ccc3O[C@@H]2[C@@H](CO)O1	inactive
O=C(N[C@@H](c1cccnc1)c1ccc2c(c1)OCO2)C1CCN(CCOc2ccc(Cl)cc2Cl)CC1	inactive
C[C@H]1CN=C(NS(=O)(=O)c2ccccc2)N1	inactive
C[C@H](CO)N1C[C@H](C)[C@H](CN(C)C(=O)CCC(F)(F)F)OCCCC[C@H](C)Oc2ccc(NS(=O)(=O)c3ccccc3)cc2C1=O	inactive
C[C@H](CO)N1C[C@H](C)[C@@H](CN(C)S(=O)(=O)c2ccc(F)cc2)Oc2c(NC(=O)Nc3ccc(C(F)(F)F)cc3)cccc2C1=O	inactive
C[C@@H]1CN([C@H](C)CO)S(=O)(=O)c2ccc(C3=CCCC3)cc2O[C@@H]1CN(C)C(=O)c1cnccn1	inactive
Cl.OC(c1cc(C(F)(F)F)nc2c(C(F)(F)F)cccc12)C1CCCCN1 (centres undefined)	active
COc1ccc2c3c(n(c2c1)C)[C@@H](CO)N(C[C@]13CCN(CC1)C(=O)c1ccccc1F)C(=O)Nc1ccc(cc1)F	inactive
C[C@H]1CN([C@@H](C)CO)S(=O)(=O)c2ccc(C#Cc3ccccc3F)cc2O[C@@H]1CN(C)C(=O)c1ccc2c(c1)OCO2	inactive
COc1ccc2c3c([nH]c2c1)[C@H](CO)N(C[C@]13CCN(CC1)CC1CCCCC1)C(=O)Nc1cccc(c1)F	active
COc1ccccc1[C@@H](NC(=O)C1CCN(CCOc2ccc(Cl)cc2Cl)CC1)c1ccccn1	inactive
C[C@@H]1CN([C@@H](C)CO)C(=O)c2cc(NS(C)(=O)=O)ccc2O[C@H]1CN(C)Cc1ccc(C(=O)Nc2ccccc2N)cc1	inactive
Cc1noc(C)c1S(=O)(=O)N(C)C[C@H]1Oc2ccc(NS(=O)(=O)c3cccs3)cc2CC(=O)N([C@H](C)CO)C[C@H]1C	inactive
C[C@H](CO)N1C[C@H](C)[C@@H](CN(C)Cc2ccc(Cl)c(Cl)c2)OCCCC[C@H](C)Oc2ccc(NC(=O)c3ccccc3)cc2C1=O	inactive
Cc1c(CN2CCC(Nc3ncnc4sc(CC(F)(F)F)cc34)CC2)ccc2c1cc(C#N)n2Cc1cn[nH]c1	active
C[C@H](CO)N1C[C@H](C)[C@@H](CN(C)Cc2ccc(-c3ccccc3)cc2)Oc2ccc(NS(=O)(=O)c3cccs3)cc2CC1=O	inactive
COc1ccc(S(=O)(=O)Nc2ccc3c(c2)C(=O)N([C@H](C)CO)C[C@H](C)[C@@H](CN(C)C(=O)Nc2ccccc2)OCCCC[C@@H](C)O3)cc1	inactive
